Reference: PubChem BioAssay (EPA / NIEHS)
Results filed as inconclusive are left out. Where a structure was tested more than once in an assay, its records may differ in their call. Activity calls are given as the source filed them. Rule for the calls: active = hit-call score of the fitted dose curve at least 0.9, where 1 is the maximum; inconclusive = response in the unintended direction; inactive = score below 0.9.

What follows are compounds tested against human Peroxisome Proliferator-activated Receptor alpha (PPARa), PPARA (gene 5465) (UniProt Q07869) (assay: ATG_PPARa_TRANS: Attagene TRANS-FACTORIAL HepG2 Assay for human Peroxisome Proliferator-activated Receptor alpha (PPARa) (AID 2283001);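 for AC50: potency for gain of reporter signal over DMSO so agonist or activator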).
Method: ATG_TRANS is a cell-based, multiplexed-readout assay that uses HepG2, a human liver cell line, with measurements taken at 24 hours after chemical dosing in a 24-well plate.ATG_PPARa_TRANS is one of 30 assay component(s) measured or calculated from the ATG_TRANS assay. It is designed to make measurements of mRNA induction, a form of inducible reporter, as detected with fluorescence intensity signals by Reverse transcription polymerase chain reaction (RT-PCR) and Capillary electrophoresis technology.Data from the assay component ATG_PPARa_TRANS was analyzed into 1 assay endpoint. This assay endpoint, ATG_PPARa_TRANS, was analyzed in the positive analysis fitting direction relative to DMSO as the negative control and baseline of activity. Using a type of inducible reporter, measures of mRNA for gain-of-signal activity can be used to understand the reporter gene at the transcription factor-level as they relate to the gene PPARA. Furthermore, this assay endpoint can be referred to as a primary readout, because this assay has produced multiple assay endpoints where this one serves a reporter gene function. To generalize the intended target to other relatable targets, this assay endpoint is annotated to the nuclear receptor intended target family, where the subfamily is non-steroidal.
Human liver HepG2 cells are transiently transfected with multiple reporter transcription units (MRTUs) in 6-well plates using FuGene 6 reagent (Roche; 3 ml FuGene/1 mg DNA). The MRTU constructs are regulated by a cis-regulating element (promoter). […] A major difference between the CIS and TRANS system is that in CIS activities of endogenous TFs are measured, whereas the TRANS assay evaluates changes in activities of exogenous, chimeric NR-Gal4 proteins. […] At the end of 24 hour incubation, total RNA was isolated using TriZol reagent (Invitrogen). The isolated RNA is then reverse-transcribed using oligo(dT) primer and Mo-MLV reverse transcriptase (Invitrogen) with DNAse I (Ambion) treatment for 30 min. The one-tenth of the produced cDNA was amplified by PCR using Taq DNA polymerase (Invitrogen) and two reporter sequence-specific primers. The PCR products were fluorescently labeled by primer extension with 6-arboxyfluorescein (6-FAM) 5'-labeled reporter sequence-specific primer (2 min at 95 C, 20 s at 68 C and 10 min at 72 C) and these products were digested with 5U of HpaI (New England Biolabs) for 2h at 37 C. The fragments were purified using Qiaquick PCR columns (Qiagen), analyzed on an ABI 3130xL genetic analyzer (Applied Biosystems) with peak positions identified by using a set of X-rhodamine (ROX)-labeled MapMarker1000 molecular weight standards (BioVentures). The raw capillary electrophoresis data was processed using Attagraph software (Attagene).

Sequence of human Peroxisome Proliferator-activated Receptor alpha (PPARa), PPARA (gene 5465) (Q07869 whole entry, looked up): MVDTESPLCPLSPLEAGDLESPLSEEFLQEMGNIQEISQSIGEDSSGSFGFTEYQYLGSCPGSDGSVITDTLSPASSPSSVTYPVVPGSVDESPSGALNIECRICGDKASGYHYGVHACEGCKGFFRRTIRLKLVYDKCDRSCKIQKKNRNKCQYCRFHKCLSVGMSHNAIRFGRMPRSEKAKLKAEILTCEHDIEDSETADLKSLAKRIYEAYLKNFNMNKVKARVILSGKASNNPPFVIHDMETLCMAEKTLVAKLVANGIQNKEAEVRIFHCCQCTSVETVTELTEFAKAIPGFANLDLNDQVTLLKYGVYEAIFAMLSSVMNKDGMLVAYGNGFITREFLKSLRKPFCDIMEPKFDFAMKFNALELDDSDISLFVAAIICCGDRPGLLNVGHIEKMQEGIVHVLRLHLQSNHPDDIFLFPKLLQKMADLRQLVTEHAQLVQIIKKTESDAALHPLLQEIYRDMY

Row | SMILES | outcome | AC50
1 | CCN(CC)c1ccc2c(C)cc(=O)oc2c1 | inactive | –
2 | CCCCCCCCCCCCCCCC[N+](C)(C)Cc1ccccc1 | – | 45 µM (active)
3 | N=C(N)C(F)(F)C(F)(F)C(F)(F)C(F)(F)C(F)(F)C(F)(F)C(F)(F)F | inactive | –
4 | Cc1cccc(N(C)C)c1 | inactive | –
5 | O=C(O)C(F)(OC(F)(F)C(F)(OC(F)(F)C(F)(F)C(F)(F)F)C(F)(F)F)C(F)(F)F (stereo not given) | inactive | 108 µM (active)
6 | CCCCCCS | inactive | –
7 | FC(F)(F)C(F)(F)CNCC(F)(F)C(F)(F)F | inactive | –
8 | FC(F)(I)C(F)(F)C(F)(F)C(F)(F)I | inactive | –
9 | Oc1ccc(Nc2ccccc2)cc1 | inactive | –
10 | FC(F)(F)C(F)(F)C(F)(F)C(F)(F)C(F)(F)C(F)(F)C(F)(F)C(F)(F)F | inactive | –
11 | C=CC(=O)OCC(F)(F)C(F)(F)C(F)(F)C(F)(F)COC(=O)C=C | inactive | –
12 | FC(F)(F)C(F)(F)C(F)(F)C(F)(F)CCI | inactive | –
13 | C1COCCN1 | inactive | –
14 | CS(C)(=O)=O | inactive | –
15 | O=C(O)C(F)(F)C(F)(F)C(F)(F)C(F)(F)C(F)(F)C(F)(F)C(F)(F)C(F)(F)C(F)(F)C(F)F | – | 19.4 µM (active)
16 | OCCCC(F)(F)C(F)(F)C(F)(F)C(F)(F)C(F)(F)C(F)(F)C(F)(F)F | inactive | –
17 | FC1CC(F)(F)C(F)(F)C1(F)F (stereo not given) | inactive | –
18 | C#C[C@]1(O)CC[C@H]2[C@@H]3CCc4cc(OC)ccc4[C@H]3CC[C@@]21C | inactive | –
19 | CC(C)(C)C(=O)CC(=O)C(F)(F)C(F)(F)C(F)(F)F | inactive | –
20 | FC(F)(F)C(F)(F)C(F)(F)C(F)(F)C(F)(F)C(F)(F)C(F)(F)C(F)(F)CCS | inactive | –

Row | SMILES | outcome | AC50
21 | Nc1ccc(Oc2cccc(Oc3ccc(N)cc3)c2)cc1 | inactive | –
22 | FC(F)(F)C(F)(F)C(F)(F)C(F)(F)C(F)(F)C(F)(F)CCS | inactive | –
23 | NC(=O)C(F)(F)C(F)(F)C(F)(F)C(F)(F)F | inactive | –
24 | COC(=O)C1CCC(C(=O)OC)CC1 (stereo not given) | inactive | –
25 | COC(=O)CCC(F)(F)C(F)(F)C(F)(F)C(F)(F)F | inactive | –
26 | CCCCCCOC(=O)c1ccccc1 | inactive | –
27 | OCC(F)(F)C(F)(F)C(F)(F)F | inactive | –
28 | CCCCCCC(C)OC(=O)CCCCC(=O)OC(C)CCCCCC (stereo not given) | inactive | –
29 | O=S(=O)(OCCOC(F)(F)F)C(F)(F)F | inactive | –
30 | CCCCCC=O | inactive | –
31 | O=C(O)C(F)(F)C(F)(F)F | inactive | –
32 | CCCCCCCOC(=O)c1ccccc1C(=O)OCCCCCCC | inactive | –
33 | O=C(O)C(F)(F)C(F)(F)C(F)(F)C(F)(F)C(F)(F)C(F)(F)C(F)(F)C(F)(F)C(F)(F)C(F)(F)C(F)(F)C(F)(F)F | inactive | –
34 | Nc1cc(Cl)c(N)c(Cl)c1 | inactive | –
35 | CN(C)Cc1ccccc1O | inactive | –
36 | O=C(O)C(F)(F)C(F)(F)C(F)(F)F | inactive | –
37 | FC(F)(F)C(F)(F)C(F)(F)C(F)(F)C(F)(F)C(F)(F)CC1CO1 (stereo not given) | inactive | –
38 | C=C(C)C(=O)OCC(F)(F)C(F)(F)C(F)(F)F | inactive | –
39 | CO[Si](OC)(c1ccccc1)c1ccccc1 | inactive | –
